Assay outcomes deposited in PubChem BioAssay by National Center for Advancing Translational Sciences (NCATS).
Rows were chosen to be rich in hits. Some 19% of all compounds tested hit in one or more screens of this group.
TDP1 cell noCPT = qHTS for Inhibitors of human tyrosyl-DNA phosphodiesterase 1 (TDP1): qHTS in cells in absence of CPT; AID 686978, 2013; Potency, µM (highest dose often 46.2 µM), hits mostly inhibitors; DT40 Tdp1-/- hTDP1 cells, no CPT, ATP luminescence, 48 h; 420,000 compounds, 15% hits; also: nearly all actives have a fitted effect of over 55% in size
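Growth of hTDP1-complemented DT40 Tdp1-knockout cells is measured by ATP luminescence after at least 48 hr compound exposure at 37 °C, with DMSO substituting for the 20 nM CPT used in the parallel screen.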
TDP1 cell CPT = qHTS for Inhibitors of human tyrosyl-DNA phosphodiesterase 1 (TDP1): qHTS in cells in presence of CPT; AID 686979, 2013; 420,000 compounds, 12% hits; Potency, µM (doses to about 46.2 µM), usual class: inhibitors; chicken DT40 Tdp1-/-;hTDP1 cells + 20 nM CPT, ATP luminescence, 48 h; also: nearly all actives have a fitted effect of over 55% in size
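Chicken DT40 Tdp1-/- cells stably complemented with human TDP1 were seeded at 400 cells/well in medium containing 20 nM camptothecin, exposed to pin-transferred compounds, and grown at 37 °C for at least 48 hr. Viability was read as ATP luminescence.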
TDP1 inh = qHTS Assay for Inhibitors of Tyrosyl-DNA Phosphodiesterase (TDP1); recombinant TDP1, AlphaScreen DNA substrate cleavage; Potency, µM (doses to about 130 µM), hits mostly inhibitors; AID 485290, 2010; 350,000 compounds, 0.28% hits; Tyrosyl-DNA phosphodiesterase 1 (Homo sapiens), Q9NUW8; also: nearly all actives have a fitted effect of over 40% in size
Target sequence (Q9NUW8 whole entry, looked up): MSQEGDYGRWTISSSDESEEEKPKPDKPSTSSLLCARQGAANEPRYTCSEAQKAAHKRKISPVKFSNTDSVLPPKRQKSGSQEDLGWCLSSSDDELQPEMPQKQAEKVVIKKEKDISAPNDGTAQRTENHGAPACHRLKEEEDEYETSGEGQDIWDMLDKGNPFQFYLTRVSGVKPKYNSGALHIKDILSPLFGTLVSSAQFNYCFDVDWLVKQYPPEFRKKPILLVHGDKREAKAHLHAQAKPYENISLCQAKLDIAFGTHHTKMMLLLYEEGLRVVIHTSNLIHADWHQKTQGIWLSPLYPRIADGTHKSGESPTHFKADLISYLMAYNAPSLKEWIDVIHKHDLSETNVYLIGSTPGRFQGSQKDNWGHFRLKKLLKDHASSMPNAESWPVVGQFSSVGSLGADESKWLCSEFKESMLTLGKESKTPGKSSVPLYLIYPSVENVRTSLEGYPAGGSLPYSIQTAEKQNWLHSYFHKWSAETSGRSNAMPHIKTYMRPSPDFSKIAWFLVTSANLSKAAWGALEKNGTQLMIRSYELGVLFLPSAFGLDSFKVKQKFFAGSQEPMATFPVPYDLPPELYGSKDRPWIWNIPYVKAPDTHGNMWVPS
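Recombinant human Tdp1 (E. coli-expressed, 1 nM final) preincubated with compounds 15 min at room temperature, then 5'-biotin/3'-phosphotyrosine-FITC DNA substrate (15 nM final) added for 5 min. AlphaScreen beads (10 ug/ml final) added 10 min; cleavage lowers signal.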
Gal4-VP16 FLuc = VP16 counterscreen qHTS for inhibitors of ROR gamma transcriptional activity. Drosophila S2 Gal4-VP16 UAS-luciferase, luminescence, 20 h. Potency, µM (doses to about 53.6 µM), hits mostly inhibitors. 310,000 compounds, 3.5% hits;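 also: Gal4-VP16 expression switched on by copper sulfate through the metallothionein promoter; nearly all actives have a fitted effect of over 50% in size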
RORg inh = qHTS for inhibitors of ROR gamma transcriptional activity; Nuclear receptor ROR-gamma (Mus musculus), P51450; Drosophila S2 Gal4-RORgamma UAS-luciferase reporter, 20 h; Potency, µM (doses to about 53.6 µM), most hits filed as inhibitors; 310,000 compounds, 5.4% hits; AID 2551, 2010; also: nearly all actives have a fitted effect of over 60% in size
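Using a luciferase readout, inhibitors were identified by reduced reporter activity in Drosophila cells coexpressing a copper-inducible Gal4–ROR gamma fusion and UAS-driven Photinus luciferase, incubated 20 hr after 700 uM copper sulfate.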
Numbers stand for hits; 0 = inactive; ? = inconclusive; - = no result given. Calls follow the shape of the dose curve; as a rule, active = well fitted curve in the direction sought with a large enough effect; inconclusive = small, poorly fitted or top-dose-only effect, or another doubt; inactive = no such curve, though single readings can be large; an effect the other way counts as inactive or inconclusive.

SMILES | TDP1 cell noCPT | TDP1 cell CPT | TDP1 inh | Gal4-VP16 FLuc | RORg inh
Cc1cc2cc(CNC(=S)Nc3ccc(OC(F)(F)F)cc3)ccc2n1C | ? | ? | 0 | 0 | 0
Cc1ccc(-c2cc(C(=O)NCc3ccco3)no2)cc1 | 0 | 0 | 0 | 0 | ?
COC(=O)[C@@H](NC(=O)/C=C/c1ccc(OC)cc1)C(C)C | 0 | 0 | 0 | 0 | 0
CC(=O)NC(c1cccc(F)c1)c1nc(-c2csc3ccccc23)cs1 (centres undefined) | ? | 23µM | - | - | -
CC(=O)Nc1ccc(NC(=O)c2ccc(-c3ccccc3Cl)o2)cc1 | 0 | ? | - | - | -
Cc1ccc(CN(Cc2ccco2)C(=O)c2oc3ccc(C)cc3c2C)cc1 | 15µM | ? | 0 | - | -
CCOC(=O)C1=C(COC(=O)c2ccc(C)s2)NC(=O)NC1C (centres undefined) | 0 | 0 | - | - | -
COC1CCCN(C(=O)c2cccc(OC3CCN(S(=O)(=O)N(C)C)CC3)c2)C1 (centres undefined) | 0 | 0 | 0 | 0 | 0
CCCNC(=O)CSc1cn(CC(=O)N2CCCCCC2)c2ccccc12 | 0 | 0 | 0 | - | -
COc1ccc(C(=O)N/N=C/C(Br)=C/c2ccccc2)cc1 | 15µM | 13µM | 0 | 16µM | 3.5µM
CC(C)(C=O)C1=CC(=O)c2ccccc2C1=O | 0.41µM | 0.18µM | 0 | 5µM | 14µM
CCN(CC)CCCNC(=S)N1CCN(c2nc(-c3ccc(F)cc3)cs2)CC1 | 6.5µM | 15µM | - | 0 | ?
COc1ccc(N2CCN(C(=O)CSc3ccc([N+](=O)[O-])cc3)CC2)cc1 | 23µM | ? | 0 | 0 | 0
O=C(NC(=S)NCc1nc2ccccc2[nH]1)c1ccccc1F | 16µM | 23µM | 0 | 0 | 0
COc1ccc(CNC(=O)c2ccc(CS(=O)c3ccccc3)o2)cc1 (centres undefined) | 0 | 0 | 0 | 0 | 0
CCCOc1ccc(C(O)(CCN2CCCCC2)c2ccccc2OC)cc1 (centres undefined) | 15µM | 18µM | - | 0 | 0
CCN1CCN(C(=O)c2ccccc2Nc2ccc(SC(F)F)cc2)CC1 | 0 | 0 | 0 | 0 | 0
Cc1ccc(NC(=O)c2c(C)oc3ncnc(N4CCCCC4)c23)cc1Cl | 16µM | 16µM | 0 | - | -
CCOc1cc(CNc2ccccc2)cc(Br)c1OCC(=O)NC(C)(C)C | ? | ? | 0 | 0 | 0
O=C(Oc1c(-c2ccccc2)c(=O)n2c3c(cccc13)CC2)c1ccco1 | ? | 0 | 0 | 0 | 0
CCCN1CCC(N2CCN(c3cccc(C(F)(F)F)c3)CC2)CC1 | 21µM | 23µM | 0 | 0 | 0
COC(=O)CCCC[C@@H]1O[C@H](CCc2ccccc2)Cc2[nH][nH]c(=O)c21 | ? | 0 | - | - | -
Cc1ccc(NC(=S)Nc2cccc3ccccc23)cc1F | 0 | ? | 0 | 7.9µM | 11µM
CCOc1ccc(NC(=O)c2cc(C)nc3c2c(C)nn3-c2cccc(F)c2)cc1 | ? | 0 | 0 | - | -
CC(C)=NNC1=NC(C)(C)Cc2ccccc21 | 0 | 0 | - | 0 | 0
SMILES | TDP1 cell noCPT | TDP1 cell CPT | TDP1 inh | Gal4-VP16 FLuc | RORg inh
Cc1c(N/C=C/C(=O)c2ccc(Cl)cc2)c(=O)n(-c2ccccc2)n1C | 0 | 0 | 0 | 0 | 0
COc1cc(Cn2c(-c3nonc3N)nc3ccccc32)ccc1C | 4.1µM | 2.9µM | 0 | 0 | 0
CCN(Cc1cc(=O)n2ccsc2n1)Cc1nc2ccccc2c(=O)[nH]1 | 0 | 0 | 0 | 10µM | 2.24µM
O=C(COC(=O)CC(c1ccccc1)c1ccccc1)NCc1ccc(Cl)cc1 | 0 | 0 | 0 | 20µM | 0
CC(=O)c1ccc(N2CCN(S(=O)(=O)c3c(C(=O)N4CCCCC4)c(C)n(C)c3C)CC2)cc1 | 0 | 0 | 0 | 0 | 0
COc1cc(OC)cc(C2=Cc3ccc(OC)cc3C(CC(C)=O)N2c2ccc(C#CC3(O)CCCCC3)cc2)c1 (centres undefined) | 21µM | ? | - | - | -
Cc1ccc2oc(C(=O)N(Cc3ccccc3)C3CCS(=O)(=O)C3)c(C)c2c1 (centres undefined) | 0 | ? | 0 | - | -
CCOC(=O)N1CCN(C(=O)CS(=O)(=O)c2cn(Cc3cccc(F)c3)c3ccccc23)CC1 | 0 | 0 | 0 | 0 | 0
